From the supplement of paper PMC13380429

What was measured:
[1] = system: Vero E6 infected with SARS-CoV-2; assay: morphology score (similarity to uninfected cells); higher = more like uninfected cells; conditions: 24 h
[2] = system: Vero E6 infected with SARS-CoV-2; assay: SARS-CoV-2 infection rate relative to infected DMSO; higher = more infection, active = 60 or less; conditions: 24 h

CCC(CC)(CC(=O)Nc1cccc(/C=C/c2nc(C3CCC3)cs2)c1)C(=O)O [cinalukast] (10 µM)
morphology score [1]: 0.068
SARS-CoV-2 infection rate [2]: 105% (inactive)

Cn1cc(-c2ccncc2)c(-c2ccc(OCc3ccc4ccccc4n3)cc2)n1 (10 µM)
morphology score [1]: 0.927
SARS-CoV-2 infection rate [2]: 8% (active)

CN(C)C(=O)C(=O)c1cn(C)c2cc(Cl)c(C(=O)N3CCC(Cc4ccc(F)cc4)CC3)cc12 (10 µM)
morphology score [1]: 0.323
SARS-CoV-2 infection rate [2]: 82% (inactive)

O=C(CC1NCCCC1O)Cn1cnc2cc(Br)c(Cl)cc2c1=O (stereo unspecified) [halofuginone] (0.833333 µM)
morphology score [1]: -0.082
SARS-CoV-2 infection rate [2]: 99.5% (inactive)

Cc1cncc(CN2CCC(=C3c4ccc(Cl)cc4CCc4cccnc43)CC2)c1 [rupatadine] (10 µM)
morphology score [1]: -0.0273
SARS-CoV-2 infection rate [2]: 108% (inactive)

CN(C)CCn1cc(S(=O)(=O)c2cccc(F)c2)c2cccnc21 (10 µM)
morphology score [1]: -0.0241
SARS-CoV-2 infection rate [2]: 109% (inactive)

Cc1c(N)nc([C@H](CC(N)=O)NC[C@H](N)C(N)=O)nc1C(=O)N[C@H](C(=O)N[C@H](C)[C@@H](O)[C@H](C)C(=O)N[C@H](C(=O)NCCc1nc(-c2nc(C(=O)NCCCNCCCCN)cs2)cs1)[C@@H](C)O)[C@@H](O[C@@H]1O[C@@H](CO)[C@@H](O)[C@H](O)[C@@H]1O[C@@H]1O[C@H](CO)[C@@H](O)[C@H](OC(N)=O)[C@@H]1O)c1cnc[nH]1 [bleomycetin] (0.833333 µM)
morphology score [1]: 0.128
SARS-CoV-2 infection rate [2]: 111% (inactive)

C#C[C@]1(OC(=O)CCCCCC)CC[C@H]2[C@@H]3CCC4=CC(=O)CC[C@@H]4[C@H]3CC[C@@]21C [norethisterone-enanthate] (10 µM)
morphology score [1]: 0.146
SARS-CoV-2 infection rate [2]: 96.5% (inactive)
